Laboratory results from PubChem BioAssay.
Values joined by “and” are separate entries in the source; they are usually repeats but may differ in a detail not shown here. Equal entries are not always repeated. Results filed as inconclusive are left out. Active and inactive are the calls of the source.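 Rule for the calls, unless noted: active = normalized viability below 100% at a tested concentration; inactive = the rest.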

What was measured:
[1] = growth inhibition of DIPG glioma cells, dose response, cell-based, SU-DIPG-XVII, MIPE5.0, CellTiter-Glo, qHTS (AID 1347060; cut-off not given, nearly all actives have AC50 up to about 26 µM;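 for AC50: cells exposed to compound for 48 hours before viability readout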); conditions: SU-DIPG-XVII viability, CellTiter-Glo ATP luminescence
[2] = growth inhibition of DIPG glioma cells, dose response, cell-based, SU-DIPG-XIII, MIPE4.0, CellTiter-Glo, qHTS (AID 1347061; cut-off not given, nearly all actives have AC50 up to about 37 µM;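 note: cells exposed to compound for 48 hours before readout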); conditions: SU-DIPG-XIII viability, CellTiter-Glo ATP luminescence
[3] = growth inhibition of DIPG glioma cells, dose response, cell-based, JHH-DIPG-1, MIPE4.0, CellTiter-Glo, qHTS (AID 1347062; cut-off not given, nearly all actives have AC50 up to about 27 µM;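 for AC50: cells exposed to compound for two days before readout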); conditions: JHH-DIPG-1 viability, CellTiter-Glo ATP luminescence
[4] = growth inhibition of DIPG glioma cells, dose response, cell-based, SU-DIPG-IV, MIPE4.0, CellTiter-Glo, qHTS (AID 1347063; cut-off not given, nearly all actives have AC50 up to about 30 µM;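 note: compound exposure lasted 48 hours before the viability readout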); conditions: SU-DIPG-IV viability, CellTiter-Glo ATP luminescence
[5] = growth inhibition of DIPG glioma cells, dose response, cell-based, SU-DIPG-XIII, MIPE5.0, CellTiter-Glo, qHTS (AID 1347064; cut-off not given, nearly all actives have AC50 up to about 23 µM;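 for AC50: cells exposed to compound for 48 hours before the viability read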); conditions: SU-DIPG-XIII viability, CellTiter-Glo ATP luminescence
[6] = viability loss in pontine glioma line – cell-based, SU-DIPG-XXV, MIPE5.0, CellTiter-Glo, qHTS, dose response (AID 1347065; cut-off not given, nearly all actives have AC50 up to about 26 µM;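 note: cells exposed to compound for 48 hours before ATP readout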); conditions: CellTiter-Glo ATP luminescence
[7] = SU-DIPG-VI glioma cell viability, MIPE4.0 library, CellTiter-Glo luminescence, qHTS (AID 1347066; cut-off not given, nearly all actives have AC50 up to about 30 µM;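 note: cells exposed to compound for 48 hours before readout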); conditions: CellTiter-Glo ATP luminescence
[8] = JHH-DIPG-1 glioma cell viability, MIPE5.0 library, CellTiter-Glo luminescence, qHTS (AID 1347067; cut-off not given, nearly all actives have AC50 up to about 26 µM;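 note: cells exposed to compound for 48 hours before readout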); conditions: JHH-DIPG-1 glioma viability, CellTiter-Glo ATP luminescence
[9] = SU-DIPG-XXV glioma cell viability, MIPE5.0 library, qHTS (AID 1347068; cut-off not given, nearly all actives have IC50 up to about 30 µM;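 for IC50: cells exposed to compound for 48 hours before viability readout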)
[10] = sensitizers of A549 cells to miR-34 induction, primary screen, imaging, A549 dox-inducible miR-34, nuclei and caspase counts (AID 1347080;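 active = compounds whose cell count with miR-34 switched on is under 0.7 times the count with it off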); conditions: A549 miR-34 inducible, Hoechst nuclei count, 48 h
[11] = modifiers of HSF1 nuclear foci, imaging, Selleck Cancer Library (AID 1347162; in the data active = plate-normalised HSF1 focus index below about 0.46); conditions: human cells, at 10 µM; SSMD: measured here: HSF1 foci SSMD mean; cell count: measured here: cell number; plate-normalised HSF1 focus index: stronger effect = lower value
[12] = survival rescue of mitochondrial mutant cells in low glucose, primary screen, MELAS cybrids, Rieske KO mouse fibroblasts, CellTiter-Glo (AID 1508586;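 active = mean z-score across replicates of 1.96 or higher in either the MELAS or the Rieske mutant cell line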;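 note: z relative to plate mean and SD of compound and empty wells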)
[13] = ovarian cancer cell viability with rucaparib, profiling panel, oncology-focused library, rucaparib conditional (AID 1508598); conditions: patient-derived ovarian cancer cells, CellTiter-Glo viability, 144 h, stronger effect = lower value
[14] = viability rescue of complex I mutant cybrids, primary screen, cell-based, galactose medium, ATP luminescence (AID 1645843;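 active = z-score of at least 1.8 in each of two replicates, scored against plate mean and spread of sample wells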;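 note: positive z means more ATP and so rescue of galactose-driven cybrid death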); conditions: complex I mutant cybrid cells, 72 h, stronger effect = higher value

CN1CCN(Cc2ccc(NC(=O)Nc3ccc(Oc4cc(NC(=O)C5CC5)ncn4)cc3)cc2C(F)(F)F)CC1
active: AC50 [1] 468 nM | AC50 [2] 5900 nM | AC50 [3] 118 nM | AC50 [4] 235 nM | AC50 [5] 525 nM | AC50 [6] 417 nM | AC50 [7] 2960 nM | AC50 [8] 372 nM | IC50 [9] 417 nM

CC(C)(O)[C@H]1CC[C@@](C)([C@H]2[C@@H](O)C[C@@]3(C)[C@@H]4C[C@H](O[C@@H]5O[C@H](CO)[C@@H](O)[C@H](O)[C@H]5O)[C@H]5C(C)(C)[C@@H](O[C@@H]6OC[C@@H](O)[C@H](O)[C@H]6O)CC[C@@]56C[C@@]46CC[C@]23C)O1
inactive: outcome [1] | outcome [2] | outcome [3] | outcome [4] | outcome [5] | outcome [6] | outcome [7] | outcome [8] | outcome [9]

Cc1c(CN2CCN(C(=O)[C@H](C)O)CC2)sc2c(N3CCOCC3)nc(-c3cnc(N)nc3)nc12
active: AC50 [1] 590 nM | AC50 [2] 1870 nM | AC50 [3] 1870 nM | AC50 [4] 41.8 nM | AC50 [5] 590 nM | AC50 [6] 209 nM | AC50 [7] 935 nM | AC50 [8] 372 nM | IC50 [9] 934 nM

C=C(C)[C@@H]1CC[C@]2(C)CC[C@]3(C)[C@H](CC[C@@H]4[C@@]5(C)CC[C@H](O)C(C)(C)[C@@H]5CC[C@]43C)[C@@H]12
inactive: outcome [1] | outcome [2] | outcome [3] | outcome [4] | outcome [5] | outcome [6] | outcome [7] | outcome [8] | outcome [9]

CS(=O)(=O)c1cccc(CNc2nc(Nc3ccc4c(c3)CCC(=O)N4)ncc2C(F)(F)F)c1
-1.44: SSMD [11]
0.606 and 1.43: fold change ([10]; measured here: relative caspase fold change +Dox/-Dox)
1320 and 1930: cell count ([10]; measured here: total cells with miR-34 induction, stronger effect = lower value)
1440 and 2320: cell count ([10]; measured here: total cells without miR-34 induction)
active: AC50 [1] 6610 nM | AC50 [2] 18700 nM | AC50 [3] 16600 nM | AC50 [4] 18700 nM | AC50 [5] 8330 nM | AC50 [6] 4680 nM | AC50 [7] 16600 nM | AC50 [8] 2350 nM | IC50 [9] 8330 nM | viability ([13]; at 0.000305 µM, OCI-C5x cells, with rucaparib 10 µM, 100% = cells with rucaparib alone) 98.4% | viability ([13]; at 0.000305 µM, OCI-P5x cells, with rucaparib 20 µM, 100% = cells with rucaparib alone) 88.7% | viability ([13]; at 0.00122 µM, OCI-P5x cells, with rucaparib 20 µM, 100% = cells with rucaparib alone) 84.8% | viability ([13]; at 0.00488 µM, OCI-P5x cells, with rucaparib 20 µM, 100% = cells with rucaparib alone) 93.9% | viability ([13]; at 0.0195 µM, OCI-P5x cells, with rucaparib 20 µM, 100% = cells with rucaparib alone) 91.7% | viability ([13]; at 0.0781 µM, OCI-P5x cells, with rucaparib 20 µM, 100% = cells with rucaparib alone) 88% | viability ([13]; at 0.313 µM, OCI-P5x cells, with rucaparib 20 µM, 100% = cells with rucaparib alone) 93.7% | viability ([13]; at 1.25 µM, OCI-P5x cells, with rucaparib 20 µM, 100% = cells with rucaparib alone) 75.9% | viability ([13]; at 5 µM, OCI-C5x cells, with rucaparib 10 µM, 100% = cells with rucaparib alone) 56.8% | viability ([13]; at 5 µM, OCI-C5x cells, without rucaparib) 59.8% | viability ([13]; at 5 µM, OCI-P5x cells, with rucaparib 20 µM, 100% = cells with rucaparib alone) 44.7% | viability ([13]; at 5 µM, OCI-P5x cells, without rucaparib) 74.7%
7540: cell count [11]
inactive: fold change ([10]; stronger effect = lower value, cell number ratio, induced over uninduced) 0.913 and 0.835 | plate-normalised HSF1 focus index [11] 0.911 | z-score ([12]; MELAS cybrid survival, CellTiter-Glo 48 h, stronger effect = higher value) -0.299 | viability ([13]; at 0.000305 µM, OCI-C5x cells, without rucaparib) 109% | viability ([13]; at 0.000305 µM, OCI-P5x cells, without rucaparib) 101% | viability ([13]; at 0.00122 µM, OCI-C5x cells, with rucaparib 10 µM, 100% = cells with rucaparib alone) 108% | viability ([13]; at 0.00122 µM, OCI-C5x cells, without rucaparib) 114% | viability ([13]; at 0.00122 µM, OCI-P5x cells, without rucaparib) 106% | viability ([13]; at 0.00488 µM, OCI-C5x cells, with rucaparib 10 µM, 100% = cells with rucaparib alone) 113% | viability ([13]; at 0.00488 µM, OCI-C5x cells, without rucaparib) 112% | viability ([13]; at 0.00488 µM, OCI-P5x cells, without rucaparib) 109% | viability ([13]; at 0.0195 µM, OCI-C5x cells, with rucaparib 10 µM, 100% = cells with rucaparib alone) 104% | viability ([13]; at 0.0195 µM, OCI-C5x cells, without rucaparib) 109% | viability ([13]; at 0.0195 µM, OCI-P5x cells, without rucaparib) 108% | viability ([13]; at 0.0781 µM, OCI-C5x cells, with rucaparib 10 µM, 100% = cells with rucaparib alone) 102% | viability ([13]; at 0.0781 µM, OCI-C5x cells, without rucaparib) 109% | viability ([13]; at 0.0781 µM, OCI-P5x cells, without rucaparib) 112% | viability ([13]; at 0.313 µM, OCI-C5x cells, with rucaparib 10 µM, 100% = cells with rucaparib alone) 108% | viability ([13]; at 0.313 µM, OCI-C5x cells, without rucaparib) 116% | viability ([13]; at 0.313 µM, OCI-P5x cells, without rucaparib) 115% | viability ([13]; at 1.25 µM, OCI-C5x cells, with rucaparib 10 µM, 100% = cells with rucaparib alone) 113% | viability ([13]; at 1.25 µM, OCI-C5x cells, without rucaparib) 116% | viability ([13]; at 1.25 µM, OCI-P5x cells, without rucaparib) 107% | z-score [14] -0.545
-0.256: z-score ([12]; Rieske KO mouse fibroblast survival, CellTiter-Glo 72 h)
